Laboratory results published in PubChem BioAssay (NCI).
Values joined by “and” are separate entries in the source; they are usually repeats but may differ in a detail not shown here. Equal values may be shown once. About 83,000 compounds went through this panel and 20% of them were active in at least one assay; those are over-represented in the sample as a whole.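 Cells were grown in 96-well plates and exposed to the test compound at a single concentration for 48 hours; results are reported as percent growth, with values below 10 considered active.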 A number with no mark means an inactive call.

Tested on: HL-60(TB) leukemia
Test: NCI-60 one-dose screen, 48 h (100 = growth as untreated, 0 = no growth, -100 = all killed)
Conditions: 10 µM unless noted

Row | SMILES | growth
1 | CC(C)c1[nH]ncc1-c1nc2ccc3[nH]ncc3c2c2c1CCCC2 | 13.4%
2 | Cn1c2ccccc2c2nnc(NCCCCO)nc21 | 139%
3 | CCOc1ccc2nc3cc(N)ccc3c(N)c2c1 | 117% and 86.7%
